Experimental data reported in PubChem BioAssay (NCATS).
Unmarked numbers belong to inactive results. Inconclusive results are not listed. Active and inactive are the calls of the source. Unless noted, the call rests on the fitted dose curve; in most records, active means well fitted curve in the direction sought with a large enough effect; inconclusive means small, poorly fitted or top-dose-only effect, or another doubt; inactive means no such curve, though single readings can be large; an effect the other way counts as inactive or inconclusive.

Columns and labels:
[1] = target: Lysosomal acid glucosylceramidase (Homo sapiens) (UniProt P04062); test: Glucocerebrosidase-p2 (AID 348; in the data active means potency below about 10 µM; further: potency means the concentration at half of the fitted maximal effect); settings: purified GBA, blue fluorogenic substrate, 40 min
How it was run: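 Normal human glucocerebrosidase (0.2 nM) with blue fluorogenic substrate (80 uM final) in citrate/phosphate pH 5.9 with 10mM sodium taurocholate, 0.01% tween-20; 40 min RT, NaOH/glycine stop; fluorescence Ex 365/Em 440; AC50 from a titration from 0.6 nM upwards.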

[2] = AP1 Signaling Pathway (AID 357; active means well fitted curve in either direction with a large enough effect, not every such curve was filed as active;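 further: ME-180 reporter cells stimulated with EGF at its EC50 level; on the % scale 0 is the no-effect control and ±100 the full control effect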); settings: ME-180 AP-1-bla reporter, EGF-induced, beta-lactamase ratio, 5 h; at 7.69 µM (top of the series) unless noted
How it was run: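 Read-out was the 460nm/530nm emission ratio (excitation 405nm) after CCF4 loading for 2.5 hours at room temperature. Cells carried an AP-1-driven beta-lactamase reporter, were stimulated with EC50 EGF plus compound for 5 hours, and AC50 values came from titrations.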

[3] = target: Cytochrome P450 1A2 (Homo sapiens) (UniProt P05177); test: p450-cyp1a2 (AID 410; calls by dose curve; further: potency means the concentration at half of the fitted maximal effect); settings: recombinant CYP1A2, luciferin-ME demethylation, luminescence; series mostly up to 57 µM
How it was run: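 O-Demethylation of luciferin 6' methyl ether by human CYP1A2 is monitored as luciferase luminescence. Substrate sits at Km (100uM); enzyme is 20nM. Values are scaled to 57 uM furafylline as maximal inhibition.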

[4] = NFAT Signaling Pathway (AID 444; active means well fitted curve in either direction with a large enough effect, not every such curve was filed as active;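 further: carbachol stimulus at about its EC50 of 1 µM final; on the % scale 0 is the no-effect control and ±100 the full control effect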); settings: Jurkat NFAT-bla M1, carbachol, beta-lactamase ratio, 5 h; at 7.69 µM (top of the series) unless noted
How it was run: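 Read-out: CCF4 FRET ratio (460 nm/530 nm) after 1 h RT dye loading, used for %activity and AC50 from titration series. Cells: Jurkat NFAT-β-lactamase/M1 line, treated with compound plus 1 uM carbachol for 5 h, 37 °C.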

[5] = Stat Signaling Pathway (AID 446; active means well fitted curve in either direction with a large enough effect, not every such curve was filed as active;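 further: ME-180 cervical cancer cells given 40 pM IL-6 alongside compound; SIE-controlled beta-lactamase reporter measured as 460/530 nm FRET emission ratio; on the % scale 0 is the no-effect control and ±100 the full control effect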); settings: ME-180 (cervical carcinoma) SIE beta-lactamase reporter, IL-6 stimulated, 5 h; at 7.69 µM (top of the series) unless noted
How it was run: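 Overnight-plated ME-180 cells bearing a STAT Inducible Element beta-lactamase reporter; 5 h co-exposure to compound and 40 pM IL-6; values normalized to 300 pM IL-6 and 125 nM JAK inhibitor controls.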

[6] = target: Glucocorticoid receptor (Homo sapiens) (UniProt P04150); test: GR-GFP Redistribution (AID 450;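 active means compounds whose dose series gives a full or clear partial fitted curve of increased nuclear translocation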; further: potency means the concentration at half of the fitted maximal effect); settings: U2OS GR-GFP nuclear translocation, laser cytometry, 2 h
[7] = target: Glucocorticoid receptor (Homo sapiens) (UniProt P04150); test: GR-EFC Redistribution (AID 451; calls by dose curve; further: potency means the concentration at half of the fitted maximal effect); settings: CHO-K1 GR-EFC translocation, beta-gal luminescence, 2 h
How it was run: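 Translocation of GR-ED fusion to nuclear EA restores b-gal, read by luminescence after 1 h room-temperature detection. Engineered CHO-K1 biosensor cells, 1,000/well, exposed 2 h at 37 C to titrations up to 46 uM final.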

[8] = target: Mitogen-activated protein kinase 10 (Mus musculus) (UniProt Q61831); test: JNK3 AlphaScreen Assay (AID 530; active means well fitted curve in either direction with a large enough effect, not every such curve was filed as active;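 further: kinase came from lysate of stimulated human HepG2 cells; signal reports phosphorylation of biotinylated GST-cJun 1-79 at Ser73 with 10 µM ATP; on the % scale 0 is the no-effect control and ±100 the full control effect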); settings: JNK3 lysate, c-Jun phosphorylation; series mostly up to 57.1 µM
How it was run: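 qHTS titrations with 15 min compound pre-incubation before adding ATP (10 uM final). Read-out: AlphaScreen of Ser73-phosphorylated biotin-GST-cJun using HepG2 lysate JNK3 activated by IL-1β and TNFα.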

[9] = target: Cytochrome P450 3A4 (Homo sapiens) (UniProt P08684); test: qHTS Assay for Activators of Cytochrome P450 3A4 (AID 885); settings: recombinant CYP3A4, Luciferin-PPXE luminescence, 60 min; series mostly up to 57.1 µM; further: nearly all actives have a fitted effect of over 65% in size
How it was run: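 Using 20nM recombinant human CYP3A4 in potassium phosphate (200mM), substrate Luciferin-PPXE at 25uM, luminescent luciferin detection followed a 60-min RT NADPH reaction; data scaled to 57 uM ketoconazole.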

[10] = target: Cytochrome P450 2C19 (Homo sapiens) (UniProt P33261); test: qHTS Assay for Inhibitors and Substrates of Cytochrome P450 2C19 (AID 899); settings: recombinant CYP2C19, luciferin-H EGE luminescence; series mostly up to 57.1 µM; further: potency means the concentration at half of the fitted maximal effect; nearly all actives have a fitted effect of over 60% in size
How it was run: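 5nM enzyme + 10uM Luciferin-H EGE (=KM), 50mM KPO4; cpd pin-transferred, 10 min 37C; NADPH regen, 60 min 37C; stopped w/ luciferin detection reagent, 20 min; luminescence. Normalized to 57uM ketoconazole (AC100).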

[11] = target: Dual specificity protein kinase CLK4 (Homo sapiens) (UniProt Q9HAZ1); test: qHTS Assay for Inhibitors of CDC-like Kinase 4 (Kinase-Glo Assay) (AID 1770); settings: recombinant Clk4, Kinase-Glo ATP depletion luminescence; series mostly up to 66.7 µM; further: nearly all actives have a fitted effect of over 65% in size; further: potency means the concentration at half of the fitted maximal effect
How it was run: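 Recombinant human Clk4 (25 nM) phosphorylated RS repeat peptide (100 uM) with 1 uM ATP in Tris pH 7.5/MgCl2/EGTA/DTT/Triton buffer for 4.5 h at room temperature. Residual ATP was quantified by Kinase-Glo luciferase luminescence.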

[12] = target: Dual specificity protein kinase CLK4 (Homo sapiens) (UniProt Q9HAZ1); test: qHTS Assay for Inhibitors of CDC-like Kinase 4 (ADP-Glo Assay) (AID 1771); settings: recombinant CLK4, ADP-Glo luminescence; series mostly up to 80 µM; further: nearly all actives have a fitted effect of over 70% in size; further: potency means the concentration at half of the fitted maximal effect
How it was run: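 Compounds are pin-transferred onto substrate mix (100 uM RS peptide, 1 uM ATP), then 25 nM Clk4 is added. After 1 hr at room temperature, ADP-Glo reagent runs 45 min, detection reagent 30 min, then luminescence is read.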

[13] = target: Dual specificity protein kinase CLK4 (Homo sapiens) (UniProt Q9HAZ1); test: qHTS Assay for Inhibitors of CDC-like Kinase 4 (ADP-FP Assay) (AID 1795); settings: Transcreener ADP fluorescence polarization; series mostly up to 50 µM; further: nearly all actives have a fitted effect of over 60% in size; further: potency means the concentration at half of the fitted maximal effect
How it was run: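 Recombinant human Clk4 (6.25 nM) phosphorylated RS repeat peptide (100 uM) with 1 uM ATP in Tris pH 7.5/MgCl2/EGTA/DTT/Triton buffer for one hour. ADP was quantified by Transcreener competitive fluorescence polarization against an ADP calibration curve.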

[14] = target: Ubiquitin carboxyl-terminal hydrolase 1 (Homo sapiens) (UniProt O94782); test: Inhibitors of USP1/UAF1: Pilot qHTS (AID 504865); settings: purified USP1/UAF1, Ub-rhodamine cleavage fluorescence; series mostly up to 54.9 µM;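 further: rhodamine fluorescence freed from ubiquitin-rhodamine substrate followed over time; top concentration of the series differs between compounds; on the % scale 0 is the no-effect control and ±100 the full control effect; nearly all actives have a fitted effect of over 35% in size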
How it was run: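 USP1/UAF1 complex (1nM) preincubated with compound 15 min at room temperature, then Ub-Rho substrate (150nM final) added. Fluorescence read kinetically at 480/540 nm, 6 reads every 60 seconds. Buffer: 50mM HEPES pH 7.8, 0.5mM EDTA, 0.1 mg/ml BSA, 1mM TCEP, 0.01% Tween-20.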

[15] = Primary qHTS for small molecule stabilizers of the endoplasmic reticulum resident proteome: Secreted ER Calcium Modulated Protein (SERCaMP) assay (AID 1508630); settings: SH-SY5Y GLuc-SERCaMP (Gaussia luciferase released on ER calcium loss) secretion, thapsigargin, luminescence; series mostly up to 38.4 µM; further: on the % scale 0 is the no-effect control and ±100 the full control effect
How it was run: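 The SH-SY5Y reporter protocol was run at 3 concentrations up to 38.3 uM (primary) or 11 concentrations (follow-up): 16 h compound, 100 nM thapsigargin for 4 h, then extracellular luciferase luminescence.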

[16] = target: Cytochrome P450 3A4 (Homo sapiens) (UniProt P08684); test: qHTS Assay for Inhibitors and Substrates of Cytochrome P450 3A4 (AID 884); settings: recombinant CYP3A4, Luciferin-PPXE luminescence; series mostly up to 57.1 µM; further: potency means the concentration at half of the fitted maximal effect; nearly all actives have a fitted effect of over 50% in size
How it was run: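 Luminescent readout of luciferin produced by CYP3A4 (20 nM) dealkylation of Luciferin-PPXE, 25 uM (its KM). NADPH-driven reaction ran 60 min at RT after 10 min compound preincubation; data scaled to 57 uM ketoconazole as 100% inhibition.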

[17] = target: 3',5'-cyclic-AMP phosphodiesterase 4B (Homo sapiens) (UniProt Q07343); test: qHTS Assay for Inhibitors of PDE-IV (AID 607; active means well fitted activation curve with a large enough effect in the main read-out, with a control signal flat, not every such curve was filed as active; further: % of control where 0% means no effect); settings: HEK293 ACTOne CNG channel cells, membrane potential fluorescence; series mostly up to 22.9 µM
How it was run: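 Live HEK293 cells with a modified cyclic nucleotide-gated (CNG) channel report intracellular cAMP via membrane-potential dye fluorescence (ex 535/em 590 nm). Endogenous PDE-IV was targeted. Compounds were tested at up to 22.9 uM final; RO 20-1724 100 uM served as control.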

Cytochrome P450 1A2 (Homo sapiens), sequence (P05177 whole entry, looked up): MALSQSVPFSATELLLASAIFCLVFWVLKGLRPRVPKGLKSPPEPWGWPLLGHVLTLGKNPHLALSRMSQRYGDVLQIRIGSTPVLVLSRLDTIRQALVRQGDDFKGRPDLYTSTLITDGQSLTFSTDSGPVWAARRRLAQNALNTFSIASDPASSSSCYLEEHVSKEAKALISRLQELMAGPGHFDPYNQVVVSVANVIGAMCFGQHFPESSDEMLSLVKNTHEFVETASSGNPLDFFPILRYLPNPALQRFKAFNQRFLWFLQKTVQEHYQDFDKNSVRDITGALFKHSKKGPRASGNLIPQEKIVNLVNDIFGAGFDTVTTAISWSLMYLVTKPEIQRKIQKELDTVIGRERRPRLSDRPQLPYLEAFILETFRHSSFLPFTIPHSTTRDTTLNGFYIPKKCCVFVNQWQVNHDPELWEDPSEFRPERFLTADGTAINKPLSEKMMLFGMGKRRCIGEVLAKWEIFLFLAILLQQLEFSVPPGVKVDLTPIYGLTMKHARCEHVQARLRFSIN
Lysosomal acid glucosylceramidase (Homo sapiens), sequence (P04062 whole entry, looked up): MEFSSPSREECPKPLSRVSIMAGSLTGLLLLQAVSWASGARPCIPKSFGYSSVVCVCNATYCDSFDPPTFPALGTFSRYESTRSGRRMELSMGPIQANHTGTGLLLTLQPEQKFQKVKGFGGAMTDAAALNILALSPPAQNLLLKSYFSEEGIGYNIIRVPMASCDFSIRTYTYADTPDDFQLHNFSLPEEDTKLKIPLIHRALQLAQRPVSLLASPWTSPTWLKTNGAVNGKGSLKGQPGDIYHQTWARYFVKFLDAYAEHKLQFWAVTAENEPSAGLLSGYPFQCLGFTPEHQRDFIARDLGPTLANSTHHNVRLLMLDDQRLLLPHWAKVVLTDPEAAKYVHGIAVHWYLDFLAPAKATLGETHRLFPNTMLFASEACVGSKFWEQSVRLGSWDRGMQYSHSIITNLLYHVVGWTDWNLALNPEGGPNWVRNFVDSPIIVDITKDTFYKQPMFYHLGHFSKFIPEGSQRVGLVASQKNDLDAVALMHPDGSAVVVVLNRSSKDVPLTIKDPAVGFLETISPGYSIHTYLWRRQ
Cytochrome P450 3A4 (Homo sapiens), sequence (P08684 whole entry, looked up): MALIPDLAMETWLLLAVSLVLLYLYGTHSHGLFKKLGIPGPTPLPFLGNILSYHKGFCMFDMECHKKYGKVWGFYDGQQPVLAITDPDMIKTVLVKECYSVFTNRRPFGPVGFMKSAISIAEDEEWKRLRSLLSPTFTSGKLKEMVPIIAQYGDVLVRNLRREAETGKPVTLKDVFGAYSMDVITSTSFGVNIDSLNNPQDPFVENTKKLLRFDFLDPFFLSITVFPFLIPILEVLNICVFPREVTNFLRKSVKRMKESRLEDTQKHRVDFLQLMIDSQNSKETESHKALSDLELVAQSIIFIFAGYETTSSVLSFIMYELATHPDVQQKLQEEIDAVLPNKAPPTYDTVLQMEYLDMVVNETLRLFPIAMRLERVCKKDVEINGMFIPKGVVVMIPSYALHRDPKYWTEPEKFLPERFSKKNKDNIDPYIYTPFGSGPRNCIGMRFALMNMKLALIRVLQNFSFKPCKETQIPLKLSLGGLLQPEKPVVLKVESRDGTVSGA
Dual specificity protein kinase CLK4 (Homo sapiens), sequence (Q9HAZ1 whole entry, looked up): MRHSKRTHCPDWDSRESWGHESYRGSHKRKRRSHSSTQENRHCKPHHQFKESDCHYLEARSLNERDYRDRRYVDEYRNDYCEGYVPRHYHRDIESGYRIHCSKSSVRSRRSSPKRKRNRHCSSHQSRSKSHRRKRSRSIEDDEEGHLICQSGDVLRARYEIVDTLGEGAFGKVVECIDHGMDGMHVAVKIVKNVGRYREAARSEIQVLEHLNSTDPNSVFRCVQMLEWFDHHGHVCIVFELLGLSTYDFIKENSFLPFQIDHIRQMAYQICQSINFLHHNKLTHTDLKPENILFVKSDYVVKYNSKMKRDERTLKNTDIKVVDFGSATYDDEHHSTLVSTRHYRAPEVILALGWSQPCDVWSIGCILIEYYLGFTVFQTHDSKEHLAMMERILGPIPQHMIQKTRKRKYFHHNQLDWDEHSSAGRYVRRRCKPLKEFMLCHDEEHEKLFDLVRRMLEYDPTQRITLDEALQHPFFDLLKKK
Cytochrome P450 2C19 (Homo sapiens), sequence (P33261 whole entry, looked up): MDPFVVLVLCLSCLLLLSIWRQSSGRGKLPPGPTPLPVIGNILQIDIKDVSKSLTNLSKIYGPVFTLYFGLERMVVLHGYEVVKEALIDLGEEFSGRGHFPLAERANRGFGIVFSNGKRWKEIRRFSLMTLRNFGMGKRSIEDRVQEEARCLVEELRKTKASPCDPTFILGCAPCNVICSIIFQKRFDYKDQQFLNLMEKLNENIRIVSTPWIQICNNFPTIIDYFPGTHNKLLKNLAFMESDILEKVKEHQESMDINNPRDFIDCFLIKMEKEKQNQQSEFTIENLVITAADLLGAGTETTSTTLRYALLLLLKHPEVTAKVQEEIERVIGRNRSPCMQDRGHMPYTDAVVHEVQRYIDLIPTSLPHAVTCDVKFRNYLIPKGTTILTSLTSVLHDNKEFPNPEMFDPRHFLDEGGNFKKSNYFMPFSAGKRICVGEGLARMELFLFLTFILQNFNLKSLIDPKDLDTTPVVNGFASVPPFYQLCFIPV
Glucocorticoid receptor (Homo sapiens), sequence (P04150 whole entry, looked up, the tested form may be a part): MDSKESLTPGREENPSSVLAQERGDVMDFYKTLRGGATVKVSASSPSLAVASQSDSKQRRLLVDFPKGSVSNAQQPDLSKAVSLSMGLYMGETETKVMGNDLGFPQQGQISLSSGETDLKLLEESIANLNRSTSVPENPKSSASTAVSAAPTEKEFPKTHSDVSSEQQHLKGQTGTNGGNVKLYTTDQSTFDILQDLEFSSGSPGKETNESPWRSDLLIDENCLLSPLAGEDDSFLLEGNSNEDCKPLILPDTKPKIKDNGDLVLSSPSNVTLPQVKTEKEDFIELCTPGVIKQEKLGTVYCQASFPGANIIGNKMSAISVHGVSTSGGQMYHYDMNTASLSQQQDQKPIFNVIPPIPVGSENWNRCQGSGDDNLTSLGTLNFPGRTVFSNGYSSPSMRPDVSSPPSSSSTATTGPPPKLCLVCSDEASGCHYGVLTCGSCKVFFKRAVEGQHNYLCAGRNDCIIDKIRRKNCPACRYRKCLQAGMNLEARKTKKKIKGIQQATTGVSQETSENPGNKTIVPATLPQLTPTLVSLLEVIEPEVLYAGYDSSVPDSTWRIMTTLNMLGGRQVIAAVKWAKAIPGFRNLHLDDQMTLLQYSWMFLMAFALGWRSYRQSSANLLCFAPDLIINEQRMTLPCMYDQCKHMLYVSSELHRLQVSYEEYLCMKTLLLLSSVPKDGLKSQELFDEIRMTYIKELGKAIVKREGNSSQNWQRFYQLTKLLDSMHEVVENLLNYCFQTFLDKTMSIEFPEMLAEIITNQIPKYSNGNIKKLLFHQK
Ubiquitin carboxyl-terminal hydrolase 1 (Homo sapiens), sequence (O94782 whole entry, looked up): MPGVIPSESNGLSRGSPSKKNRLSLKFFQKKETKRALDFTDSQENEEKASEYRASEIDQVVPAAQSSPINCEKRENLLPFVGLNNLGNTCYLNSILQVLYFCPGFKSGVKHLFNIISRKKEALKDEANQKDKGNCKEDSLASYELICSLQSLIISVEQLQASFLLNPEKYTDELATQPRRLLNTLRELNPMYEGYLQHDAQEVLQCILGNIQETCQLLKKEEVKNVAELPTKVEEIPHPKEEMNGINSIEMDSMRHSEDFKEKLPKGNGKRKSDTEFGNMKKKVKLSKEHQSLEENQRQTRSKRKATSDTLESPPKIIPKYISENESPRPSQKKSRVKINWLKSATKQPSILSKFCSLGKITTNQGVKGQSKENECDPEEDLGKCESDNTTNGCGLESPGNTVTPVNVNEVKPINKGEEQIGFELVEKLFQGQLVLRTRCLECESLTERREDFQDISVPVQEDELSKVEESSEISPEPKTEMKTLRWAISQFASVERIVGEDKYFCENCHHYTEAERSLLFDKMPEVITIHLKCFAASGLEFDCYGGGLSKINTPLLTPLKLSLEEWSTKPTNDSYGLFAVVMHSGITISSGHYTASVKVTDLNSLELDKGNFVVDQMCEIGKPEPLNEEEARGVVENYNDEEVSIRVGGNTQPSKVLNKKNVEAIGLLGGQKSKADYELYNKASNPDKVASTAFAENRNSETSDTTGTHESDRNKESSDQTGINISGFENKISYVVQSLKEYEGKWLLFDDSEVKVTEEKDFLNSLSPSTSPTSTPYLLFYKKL
3',5'-cyclic-AMP phosphodiesterase 4B (Homo sapiens), sequence (Q07343 whole entry, looked up): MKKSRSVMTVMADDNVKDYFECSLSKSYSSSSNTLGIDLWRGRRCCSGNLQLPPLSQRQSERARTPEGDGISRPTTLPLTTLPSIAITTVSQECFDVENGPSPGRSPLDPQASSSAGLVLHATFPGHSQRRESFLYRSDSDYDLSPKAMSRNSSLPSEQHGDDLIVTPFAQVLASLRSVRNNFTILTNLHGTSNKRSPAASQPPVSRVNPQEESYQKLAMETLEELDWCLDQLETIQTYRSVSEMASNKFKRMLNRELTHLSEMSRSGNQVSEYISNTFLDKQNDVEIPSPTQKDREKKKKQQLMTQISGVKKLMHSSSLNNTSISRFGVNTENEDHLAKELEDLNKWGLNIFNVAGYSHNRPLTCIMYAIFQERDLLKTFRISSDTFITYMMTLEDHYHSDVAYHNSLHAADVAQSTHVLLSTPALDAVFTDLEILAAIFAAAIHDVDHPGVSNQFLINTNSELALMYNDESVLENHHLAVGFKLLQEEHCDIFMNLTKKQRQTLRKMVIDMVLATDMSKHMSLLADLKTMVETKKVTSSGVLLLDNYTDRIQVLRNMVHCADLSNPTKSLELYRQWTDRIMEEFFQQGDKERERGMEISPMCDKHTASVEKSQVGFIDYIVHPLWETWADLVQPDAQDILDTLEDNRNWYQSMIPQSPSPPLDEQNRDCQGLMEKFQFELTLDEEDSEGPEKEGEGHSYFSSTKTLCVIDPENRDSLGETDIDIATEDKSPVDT

Structure (SMILES) | Potency [1] [µM] | activity change, negative = inhibition [2] [%] | Potency [3] | activity change, negative = inhibition [4] [%] | activity, negative = inhibition [5] [%] | Potency [6] [µM] | Potency [7] [µM] | Potency [8] | Potency [9] | Potency [10] | Potency [11] | Potency [12] | Potency [13] | Potency [14] | outcome [15] | Potency [16] | Potency [17]
COc1cccc(-c2cc(NCc3ccccc3)ncn2)c1 | > 11.4 | -18.4 | 2 µM (active) | 13.6 | -5.77 | > 46 | > 46 | inactive | inactive | 7.94 µM (active) | 15.8 µM (active) | 28.2 µM (active) | 12.6 µM (active) | inactive | inactive |  | 
c1ccc(CNc2ncncc2-c2ccc3c(c2)OCO3)cc1 | > 11.4 | -23.4 | 0.126 µM (active) | 7.28 | -0.121 | > 46 | > 46 | inactive | inactive | 0.501 µM (active) | 6.31 µM (active) | 7.08 µM (active) | 2.51 µM (active) | inactive | inactive | 0.501 µM (active) | 
COc1ccccc1CNc1cc(-c2ccccc2C)ncn1 | > 11.4 | -17.3 | 5.01 µM (active) | -18.6 | 14.3 | > 46 | > 46 | inactive | inactive |  | inactive | inactive | inactive |  | inactive |  | 
CS(=O)(=O)Nc1cccc(-c2cncnc2NCc2cccnc2)c1 | > 11.4 | 10.9 | 15.8 µM (active) | -3.98 | -1.28 | > 46 | > 46 | inactive | inactive | 3.16 µM (active) | inactive | inactive | inactive |  | inactive |  | inactive
N#Cc1cccc(-c2nccc(NCc3cccs3)n2)c1 | > 11.4 | -27.8 | 0.251 µM (active) | 11.9 | -14.7 | > 46 | > 46 | inactive | inactive | 3.98 µM (active) | 7.08 µM (active) | 6.31 µM (active) | 8.91 µM (active) | inactive | inactive |  | 
CN(Cc1ccco1)c1ccnc(-c2ccccc2C(F)(F)F)n1 | > 11.4 | 2.94 | 2.51 µM (active) | -8.64 | -4.79 | > 46 | > 46 | inactive |  | 7.94 µM (active) | inactive | inactive | inactive |  | inactive |  | inactive
